# Where “and” joins values, the source holds several entries; their conditions need not be identical. Equal values may be shown once. Inconclusive results are not listed. Where a structure was tested more than once in an assay, its records may differ in their call. Calls of active or inactive are those of the source. The calls were made as follows, unless noted: active = hit-call score of the fitted dose curve at least 0.9, where 1 is the maximum; inactive = score below 0.9.
# Experiments:
# [1] = BSK_3C_VCAM1: BioMAP Diversity Plus: 3C Assay for Vascular cell adhesion molecule 1 (VCAM1) Biomarker Activity (AID 2282999); settings: BioMAP 3C HUVEC, VCAM1 ELISA, cytokine-stimulated; actives raise or lower the signal
# Procedure, shortened: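 Human umbilical vein endothelial cells (3C system), biomarker read by ELISA 24 h after dosing; bidirectional fit against DMSO baseline. Cytotoxicity tracked by SRB total-protein staining in parallel cultures at biomarker time.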
# [2] = BSK_4H_Eotaxin3: BioMAP Diversity Plus: 4H Assay for Eotaxin 3 Biomarker Activity (AID 2283000); settings: primary human endothelial cells (HUVEC); actives raise or lower the signal;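 also: CCL26 protein level quantified by ELISA in parallel with SRB cytotoxicity check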
# Procedure, shortened: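 Chemicals were added to human umbilical vein endothelium cultures, and Eotaxin-3 was quantified by ELISA at 24 h. Values were derived by bidirectional fitting with DMSO serving as negative control and activity baseline.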
# [3] = biological target: human Peroxisome Proliferator-activated Receptor alpha (PPARa), PPARA (gene 5465) (UniProt Q07869); assay: ATG_PPARa_TRANS: Attagene TRANS-FACTORIAL HepG2 Assay for human Peroxisome Proliferator-activated Receptor alpha (PPARa) (AID 2283001; active = hit-call score of the fitted dose curve at least 0.9, where 1 is the maximum;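 as to AC50: potency for gain of reporter signal over DMSO so agonist or activator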)
# Procedure, shortened: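 HepG2 cells transiently transfected with multiplexed GAL4-UAS reporters driven by exogenous chimeric NR-Gal4 proteins; reporter mRNA measured after 24 h dosing. Read-out by RT-PCR, 6-FAM labelling, HpaI digestion and capillary electrophoresis; gain of signal versus DMSO.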
# [4] = biological target: human Peroxisome Proliferator-activated Receptor delta (PPARd), PPARD (gene 5467) (UniProt Q03181); assay: ATG_PPARd_TRANS: Attagene TRANS-FACTORIAL HepG2 Assay for human Peroxisome Proliferator-activated Receptor delta (PPARd) (AID 2283002; active = hit-call score of the fitted dose curve at least 0.9, where 1 is the maximum)
# Procedure, shortened: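 HepG2 cells transiently transfected with GAL4-UAS multiplexed reporter units driven by exogenous chimeric NR-GAL4 proteins; 24 h compound exposure. Reporter mRNA measured by RT-PCR, 6-FAM primer extension, HpaI digestion and capillary electrophoresis; gain of signal fitted relative to DMSO.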
# [5] = read-out: Intercellular Adhesion Molecule 1 (ICAM1), ICAM1 (gene 3383); assay: BSK_3C_ICAM1: BioMAP Diversity Plus: 3C Assay for Intercellular Adhesion Molecule 1 (ICAM1) Biomarker Activity (AID 2283003); settings: primary human endothelial cells (HUVEC); actives raise or lower the signal
# Procedure, shortened: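 HUVEC primary cells stimulated under 3C conditions; ICAM1 measured by ELISA 24 h after compound dosing. Curves fitted bidirectionally against the DMSO baseline. Overt cytotoxicity checked by SRB staining of parallel cultures.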
# [6] = biological target: human Retinoic Acid Receptor beta (RARb), RARB (gene 5915) (UniProt P10826); assay: ATG_RARb_TRANS: Attagene TRANS-FACTORIAL HepG2 Assay for human Retinoic Acid Receptor beta (AID 2283004; active = hit-call score of the fitted dose curve at least 0.9, where 1 is the maximum)
# Procedure, shortened: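 Transient transfection of HepG2 with multiple reporter units → chemical dosing, 24 h → total RNA isolation → RT with oligo(dT) → reporter-specific PCR, 6-FAM primer extension, HpaI digest → capillary electrophoresis. Positive direction vs DMSO control.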
# [7] = BSK_3C_Proliferation: Cell Proliferation Assessment in the BioMAP Diversity Plus: 3C Assay (AID 2283006); settings: primary human endothelial cells (HUVEC);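 as to AC50: potency may reflect either rise or fall in cell number versus DMSO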
# Procedure, shortened: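 Subconfluent HUVEC (3C system) cultured with chemical; relative cell number read at 48 h by sulforhodamine B total-protein staining (0.1% SRB after 10% TCA fixation, 560 nm). Bidirectional fit relative to DMSO.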
# [8] = biological target: Peroxisome proliferator-activated receptor gamma (Homo sapiens) (UniProt P37231); assay: ATG_PPARg_TRANS: Attagene TRANS-FACTORIAL HepG2 Assay for human Peroxisome Proliferator-activated Receptor-gamma (PPARg) (AID 2283007; active = hit-call score of the fitted dose curve at least 0.9, where 1 is the maximum)
# Procedure, shortened: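 Transient transfection of HepG2 with GAL4-UAS-driven reporter units; chemical dosing 24 h; total RNA → oligo(dT) RT → PCR with reporter primers → 6-FAM primer extension → HpaI digest 2 h 37 C → capillary electrophoresis. Positive direction vs DMSO.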
# [9] = biological target: Nuclear receptor subfamily 1 group I member 2 (Homo sapiens) (UniProt O75469); assay: ATG_PXR_TRANS: Attagene TRANS-FACTORIAL HepG2 Assay for human Pregnane X Receptor (PXR) (AID 2283008; active = hit-call score of the fitted dose curve at least 0.9, where 1 is the maximum)
# Procedure, shortened: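 Fluorescence intensity of FAM-labelled, HpaI-digested reporter amplicons, separated by capillary electrophoresis, quantifies induction. HepG2 cells with PXR-Gal4 trans-reporter system were exposed 24 h; DMSO defines baseline.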
# [10] = biological target: human RAR-related Orphan Receptor gamma (RORg), RORC (gene 6097) (UniProt P51449); assay: ATG_RORg_TRANS: Attagene TRANS-FACTORIAL HepG2 Assay for human RAR-related Orphan Receptor gamma (RORg) (AID 2283011; active = hit-call score of the fitted dose curve at least 0.9, where 1 is the maximum)
# Procedure, shortened: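 First, HepG2 liver cells were transfected with GAL4-UAS-driven reporter constructs and the RORg-Gal4 fusion. Next, they were treated with chemical for 24 h. Finally, reporter mRNA was quantified by RT-PCR and capillary electrophoresis, with upward activity fitted against DMSO.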
# [11] = biological target: Retinoic acid receptor RXR-alpha (Homo sapiens) (UniProt P19793); assay: ATG_RXRa_TRANS: Attagene TRANS-FACTORIAL HepG2 Assay for human Retinoid X Receptor alpha (RXRa) (AID 2283012; active = hit-call score of the fitted dose curve at least 0.9, where 1 is the maximum)
# Procedure, shortened: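 HepG2 cells transiently transfected with GAL4-UAS reporter units and chimeric RXRa-Gal4 protein, treated 24 h. Reporter mRNA measured by RT-PCR, fluorescent labelling, HpaI digestion and capillary electrophoresis. Induction fitted against DMSO.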
# [12] = biological target: human Retinoid X Receptor beta (RXRb), RXRB (gene 6257) (UniProt P28702); assay: ATG_RXRb_TRANS: Attagene TRANS-FACTORIAL HepG2 Assay for human Retinoid X Receptor beta (RXRb) (AID 2283013; active = hit-call score of the fitted dose curve at least 0.9, where 1 is the maximum)
# Procedure, shortened: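 HepG2 cells were transiently transfected with multiplexed GAL4-UAS reporters and a chimeric RXRb-Gal4 construct, then exposed for 24 h. Reporter mRNA was quantified by RT-PCR, FAM labeling, HpaI digestion and capillary electrophoresis; gain of signal was scored against DMSO.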
# [13] = biological target: human Thyroid Receptor alpha (THRa1), THRA (gene 7067) (UniProt P10827); assay: ATG_THRa1_TRANS: Attagene TRANS-FACTORIAL HepG2 Assay for human Thyroid Receptor alpha (THRa1) (AID 2283014; active = hit-call score of the fitted dose curve at least 0.9, where 1 is the maximum)
# Procedure, shortened: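 Reporter transcript induction, read by capillary electrophoresis of 6-FAM-labelled RT-PCR products, reflects activity of a transfected THRa1-Gal4 fusion in HepG2 liver cells. Cells were dosed for 24 h; activity was fitted in the positive direction against DMSO.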
# [14] = read-out: E-selectin (Homo sapiens) (UniProt P16581); assay: BSK_3C_Eselectin: BioMAP Diversity Plus: 3C Assay for Eselectin Biomarker Activity (AID 2283015); settings: primary human endothelial cells (HUVEC); actives raise or lower the signal;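 also: cell surface E-selectin protein quantified by ELISA 24 h after dosing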
# Procedure, shortened: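 ELISA read-out of E-selectin on endothelial monolayers after 24 h chemical treatment. Human umbilical vein primary cells served as the system, with DMSO defining baseline activity for bidirectional fitting.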
# [15] = read-out: Interleukin-1 alpha (IL1a), IL1A (gene 3552); assay: BSK_BE3C_IL1a: BioMAP Diversity Plus: BE3C Assay for Interleukin-1 alpha (IL1a) Biomarker Activity (AID 2283016); settings: primary human bronchial epithelial cells; actives raise or lower the signal
# Procedure, shortened: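 Human primary bronchial epithelial cells, 24 h chemical exposure; IL-1a quantified by ELISA, fitted bidirectionally against DMSO. Cytotoxicity assessed in parallel by SRB total-protein staining at the time of measurement.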
# [16] = read-out: Monocyte Chemoattractant Protein-1 (MCP1), CCL2 (gene 6347); assay: BSK_3C_MCP1: BioMAP Diversity Plus: 3C Assay for Monocyte Chemoattractant Protein-1 (MCP1) Biomarker Activity (AID 2283017); settings: primary human endothelial cells (HUVEC); actives raise or lower the signal
# Procedure, shortened: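 ELISA read-out of MCP-1 from human umbilical vein endothelial cell cultures harvested 24 h post-dosing. Gain or loss of signal was fitted relative to DMSO.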
# [17] = read-out: Monocyte Chemoattractant Protein-1 (MCP1), CCL2 (gene 6347); assay: BSK_4H_MCP1: BioMAP Diversity Plus: 4H Assay for Monocyte Chemoattractant Protein-1 (MCP1) Biomarker Activity (AID 2283018); settings: primary human endothelial cells (HUVEC); actives raise or lower the signal
# Procedure, shortened: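 Human umbilical vein endothelial cells (4H system) exposed to chemicals for 24 h in 96-well format. MCP-1 measured by ELISA; bidirectional fitting against DMSO, with SRB total-protein staining in parallel cultures for cytotoxicity.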
# [18] = read-out: Human Leukocyte Antigen - DR isotype (HLADR), HLA-DRA (gene 3122); assay: BSK_3C_HLADR: BioMAP Diversity Plus: 3C Assay for Human Leukocyte Antigen - DR isotype (HLADR) Biomarker Activity (AID 2283019); settings: primary human endothelial cells (HUVEC); actives raise or lower the signal;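 also: ELISA of cell-surface HLA-DR on HUVEC 24 h after dosing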
# Procedure, shortened: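 ELISA readout of surface HLA-DR on human umbilical vein endothelium, taken 24 h after chemical treatment. Gain- and loss-of-signal were both fitted relative to DMSO.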
# [19] = biological target: Retinoic acid receptor alpha (Homo sapiens) (UniProt P10276); assay: ATG_RARa_TRANS: Attagene TRANS-FACTORIAL HepG2 Assay for human Retinoic Acid Receptor alpha (RARa) (AID 2283005; active = hit-call score of the fitted dose curve at least 0.9, where 1 is the maximum)
# Procedure, shortened: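 HepG2 transiently transfected with multiplex GAL4-UAS reporter units including a human RARa–GAL4 chimera; 24 h compound exposure. Reporter mRNA quantified by RT-PCR, 6-FAM labeling and capillary electrophoresis; gain of signal versus DMSO.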
# [20] = biological target: human Retinoic Acid Receptor gamma (RARg), RARG (gene 5916) (UniProt P13631); assay: ATG_RARg_TRANS: Attagene TRANS-FACTORIAL HepG2 Assay for human Retinoic Acid Receptor gamma (RARg) (AID 2283009; active = hit-call score of the fitted dose curve at least 0.9, where 1 is the maximum)
# Procedure, shortened: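 HepG2 transiently transfected with GAL4-UAS reporter units and chimeric NR-Gal4 constructs; 24 h compound exposure. Reporter mRNA quantified by RT-PCR, FAM labeling, HpaI digestion and capillary electrophoresis; gain-of-signal versus DMSO.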
# Sequence of human Thyroid Receptor alpha (THRa1), THRA (gene 7067) (P10827 whole entry, looked up, the tested form may be a part): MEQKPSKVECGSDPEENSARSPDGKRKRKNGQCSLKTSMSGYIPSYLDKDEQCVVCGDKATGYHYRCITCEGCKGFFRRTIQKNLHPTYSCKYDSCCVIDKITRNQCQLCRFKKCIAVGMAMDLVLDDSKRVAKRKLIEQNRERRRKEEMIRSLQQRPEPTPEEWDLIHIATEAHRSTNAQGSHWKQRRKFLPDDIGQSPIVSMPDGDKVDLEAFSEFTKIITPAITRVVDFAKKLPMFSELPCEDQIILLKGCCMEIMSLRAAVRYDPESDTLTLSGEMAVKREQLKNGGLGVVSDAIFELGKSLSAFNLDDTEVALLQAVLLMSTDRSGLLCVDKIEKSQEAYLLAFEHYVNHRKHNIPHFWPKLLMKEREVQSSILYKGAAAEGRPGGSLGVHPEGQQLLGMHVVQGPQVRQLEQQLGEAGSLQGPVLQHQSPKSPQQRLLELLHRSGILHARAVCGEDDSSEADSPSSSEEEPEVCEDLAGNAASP
# Sequence of human Retinoid X Receptor beta (RXRb), RXRB (gene 6257) (P28702 whole entry, looked up, the tested form may be a part): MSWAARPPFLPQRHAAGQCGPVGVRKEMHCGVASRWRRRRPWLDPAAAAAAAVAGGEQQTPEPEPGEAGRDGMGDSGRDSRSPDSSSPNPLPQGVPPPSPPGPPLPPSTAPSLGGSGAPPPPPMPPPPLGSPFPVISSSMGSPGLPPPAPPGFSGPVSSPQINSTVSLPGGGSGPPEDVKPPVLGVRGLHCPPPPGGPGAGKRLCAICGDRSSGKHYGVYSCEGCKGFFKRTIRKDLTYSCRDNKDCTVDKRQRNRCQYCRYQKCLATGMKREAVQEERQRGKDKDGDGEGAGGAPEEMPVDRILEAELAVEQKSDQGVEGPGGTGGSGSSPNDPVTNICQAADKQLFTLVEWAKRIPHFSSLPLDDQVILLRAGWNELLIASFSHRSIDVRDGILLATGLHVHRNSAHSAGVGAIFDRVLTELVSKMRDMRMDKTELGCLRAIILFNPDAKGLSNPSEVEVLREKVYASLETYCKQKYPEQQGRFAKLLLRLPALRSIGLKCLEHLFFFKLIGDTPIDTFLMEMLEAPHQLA
# Sequence of human Peroxisome Proliferator-activated Receptor alpha (PPARa), PPARA (gene 5465) (Q07869 whole entry, looked up, the tested form may be a part): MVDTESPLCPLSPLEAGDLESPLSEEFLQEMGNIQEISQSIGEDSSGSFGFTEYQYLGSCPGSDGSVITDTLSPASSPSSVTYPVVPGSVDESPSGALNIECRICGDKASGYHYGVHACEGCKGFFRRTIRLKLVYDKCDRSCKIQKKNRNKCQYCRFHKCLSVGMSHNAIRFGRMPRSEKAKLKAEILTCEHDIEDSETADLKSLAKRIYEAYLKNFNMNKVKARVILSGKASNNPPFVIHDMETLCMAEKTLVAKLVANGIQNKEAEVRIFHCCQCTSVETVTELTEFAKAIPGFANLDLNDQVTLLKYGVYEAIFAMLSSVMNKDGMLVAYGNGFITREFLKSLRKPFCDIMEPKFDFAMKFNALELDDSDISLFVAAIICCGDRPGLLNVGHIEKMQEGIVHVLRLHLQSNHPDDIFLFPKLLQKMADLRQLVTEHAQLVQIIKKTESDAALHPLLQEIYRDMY
# Sequence of E-selectin (Homo sapiens) (P16581 whole entry, looked up): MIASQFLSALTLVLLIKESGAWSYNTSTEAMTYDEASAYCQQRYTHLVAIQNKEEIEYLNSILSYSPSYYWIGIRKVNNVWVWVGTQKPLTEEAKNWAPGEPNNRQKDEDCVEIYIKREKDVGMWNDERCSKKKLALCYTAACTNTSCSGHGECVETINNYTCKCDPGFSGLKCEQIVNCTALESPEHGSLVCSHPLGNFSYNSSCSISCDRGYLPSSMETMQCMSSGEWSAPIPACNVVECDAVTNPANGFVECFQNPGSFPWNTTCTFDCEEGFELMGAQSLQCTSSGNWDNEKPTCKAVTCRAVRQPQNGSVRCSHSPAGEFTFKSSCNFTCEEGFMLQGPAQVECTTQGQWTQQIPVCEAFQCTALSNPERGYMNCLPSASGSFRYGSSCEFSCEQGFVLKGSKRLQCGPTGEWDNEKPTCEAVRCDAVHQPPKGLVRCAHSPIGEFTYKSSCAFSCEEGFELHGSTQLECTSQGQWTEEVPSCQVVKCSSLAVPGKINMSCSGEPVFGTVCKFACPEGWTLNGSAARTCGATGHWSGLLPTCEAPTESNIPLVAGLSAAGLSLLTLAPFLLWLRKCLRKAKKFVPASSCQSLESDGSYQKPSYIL
# Sequence of Retinoic acid receptor RXR-alpha (Homo sapiens) (P19793 whole entry, looked up, the tested form may be a part): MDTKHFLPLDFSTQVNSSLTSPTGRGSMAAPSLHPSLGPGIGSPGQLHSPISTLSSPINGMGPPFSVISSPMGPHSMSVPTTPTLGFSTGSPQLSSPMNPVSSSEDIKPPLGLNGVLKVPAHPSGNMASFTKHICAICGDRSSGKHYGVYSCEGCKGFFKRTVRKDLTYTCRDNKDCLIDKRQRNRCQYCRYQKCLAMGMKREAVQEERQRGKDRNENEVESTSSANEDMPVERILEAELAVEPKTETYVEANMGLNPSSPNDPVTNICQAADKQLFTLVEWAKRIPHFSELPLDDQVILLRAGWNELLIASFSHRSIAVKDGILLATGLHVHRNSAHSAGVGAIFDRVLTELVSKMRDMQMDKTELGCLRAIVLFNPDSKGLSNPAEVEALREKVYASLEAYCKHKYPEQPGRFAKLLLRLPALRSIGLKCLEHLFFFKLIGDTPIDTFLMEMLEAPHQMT
# Sequence of human RAR-related Orphan Receptor gamma (RORg), RORC (gene 6097) (P51449 whole entry, looked up, the tested form may be a part): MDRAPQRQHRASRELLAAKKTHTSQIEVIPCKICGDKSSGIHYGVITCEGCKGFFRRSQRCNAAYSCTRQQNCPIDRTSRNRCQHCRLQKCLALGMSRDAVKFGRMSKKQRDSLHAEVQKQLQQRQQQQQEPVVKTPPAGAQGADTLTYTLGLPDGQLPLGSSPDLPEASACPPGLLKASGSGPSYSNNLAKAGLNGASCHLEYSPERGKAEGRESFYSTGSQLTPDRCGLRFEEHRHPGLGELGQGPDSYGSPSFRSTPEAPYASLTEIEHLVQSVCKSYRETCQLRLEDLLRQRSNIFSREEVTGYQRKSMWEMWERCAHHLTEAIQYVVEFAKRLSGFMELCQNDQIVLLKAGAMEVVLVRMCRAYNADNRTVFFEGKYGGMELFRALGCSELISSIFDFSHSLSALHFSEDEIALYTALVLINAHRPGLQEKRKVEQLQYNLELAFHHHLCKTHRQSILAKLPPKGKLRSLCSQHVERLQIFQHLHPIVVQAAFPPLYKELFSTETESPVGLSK
# Sequence of human Peroxisome Proliferator-activated Receptor delta (PPARd), PPARD (gene 5467) (Q03181 whole entry, looked up, the tested form may be a part): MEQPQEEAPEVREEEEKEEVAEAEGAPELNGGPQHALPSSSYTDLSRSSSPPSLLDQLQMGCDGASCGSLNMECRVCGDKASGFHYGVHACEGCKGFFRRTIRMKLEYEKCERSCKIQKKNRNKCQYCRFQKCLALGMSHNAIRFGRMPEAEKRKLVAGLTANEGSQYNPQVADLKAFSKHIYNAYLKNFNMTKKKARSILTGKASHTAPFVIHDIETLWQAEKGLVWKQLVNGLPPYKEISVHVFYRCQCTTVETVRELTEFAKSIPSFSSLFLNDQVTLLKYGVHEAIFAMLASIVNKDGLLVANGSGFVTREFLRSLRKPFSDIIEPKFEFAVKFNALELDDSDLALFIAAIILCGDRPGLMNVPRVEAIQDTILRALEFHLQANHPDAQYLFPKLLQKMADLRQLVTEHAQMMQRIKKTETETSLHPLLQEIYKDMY
# Sequence of Nuclear receptor subfamily 1 group I member 2 (Homo sapiens) (O75469 whole entry, looked up, the tested form may be a part): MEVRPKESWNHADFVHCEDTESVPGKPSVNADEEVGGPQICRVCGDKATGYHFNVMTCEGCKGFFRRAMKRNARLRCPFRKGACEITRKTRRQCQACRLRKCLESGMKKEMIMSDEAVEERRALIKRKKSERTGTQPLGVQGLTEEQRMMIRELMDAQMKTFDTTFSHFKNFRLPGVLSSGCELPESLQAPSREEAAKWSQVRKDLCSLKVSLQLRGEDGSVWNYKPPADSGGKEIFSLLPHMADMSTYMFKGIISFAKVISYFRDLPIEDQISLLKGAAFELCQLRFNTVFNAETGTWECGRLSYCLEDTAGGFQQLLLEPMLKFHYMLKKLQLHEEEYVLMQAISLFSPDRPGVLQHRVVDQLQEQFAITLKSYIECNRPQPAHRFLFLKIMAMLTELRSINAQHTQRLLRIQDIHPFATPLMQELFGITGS
# Sequence of Peroxisome proliferator-activated receptor gamma (Homo sapiens) (P37231 whole entry, looked up, the tested form may be a part): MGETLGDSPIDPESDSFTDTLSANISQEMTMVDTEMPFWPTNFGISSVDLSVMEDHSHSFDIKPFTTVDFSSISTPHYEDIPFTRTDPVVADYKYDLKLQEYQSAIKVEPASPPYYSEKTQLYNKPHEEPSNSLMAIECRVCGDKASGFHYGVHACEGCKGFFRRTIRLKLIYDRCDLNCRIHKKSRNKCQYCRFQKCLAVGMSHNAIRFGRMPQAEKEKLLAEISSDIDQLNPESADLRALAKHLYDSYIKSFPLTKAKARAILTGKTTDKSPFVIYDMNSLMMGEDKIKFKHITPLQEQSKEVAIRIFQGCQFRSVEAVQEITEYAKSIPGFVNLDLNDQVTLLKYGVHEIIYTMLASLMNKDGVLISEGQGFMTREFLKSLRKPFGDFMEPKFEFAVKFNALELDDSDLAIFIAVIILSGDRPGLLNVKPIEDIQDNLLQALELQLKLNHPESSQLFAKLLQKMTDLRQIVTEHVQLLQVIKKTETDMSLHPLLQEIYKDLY
# Sequence of human Retinoic Acid Receptor beta (RARb), RARB (gene 5915) (P10826 whole entry, looked up): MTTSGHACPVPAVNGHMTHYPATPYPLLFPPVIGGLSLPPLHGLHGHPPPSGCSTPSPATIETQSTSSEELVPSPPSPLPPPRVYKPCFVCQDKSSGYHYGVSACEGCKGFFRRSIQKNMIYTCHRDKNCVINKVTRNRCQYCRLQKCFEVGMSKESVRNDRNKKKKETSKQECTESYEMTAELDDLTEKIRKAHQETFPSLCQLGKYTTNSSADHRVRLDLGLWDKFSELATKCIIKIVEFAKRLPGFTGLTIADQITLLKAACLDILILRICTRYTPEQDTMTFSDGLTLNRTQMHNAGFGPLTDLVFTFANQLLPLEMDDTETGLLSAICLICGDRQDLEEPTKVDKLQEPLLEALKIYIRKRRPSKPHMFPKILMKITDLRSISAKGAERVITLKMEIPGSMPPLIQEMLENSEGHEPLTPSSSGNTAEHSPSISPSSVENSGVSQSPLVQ
compound,measurement,setting,value
COC(=O)C(F)(F)C(F)(F)OC(F)(C(F)(F)F)C(F)(F)OC(F)=C(F)F (centres undefined),outcome,[1],inactive
same,outcome,[2],inactive
same,AC50,[3],8.47 µM (active) and 26 µM (active) and 10.1 µM (active)
same,AC50,[4],15.4 µM (active)
same,outcome,[4],inactive
same,outcome,[5],inactive
same,outcome,[6],inactive
same,outcome,[7],inactive
same,AC50,[8],124 nM (active) and 241 nM (active) and 127 nM (active)
same,AC50,[9],6.57 µM (active) and 19.5 µM (active) and 5.88 µM (active)
same,outcome,[10],inactive
same,outcome,[11],inactive
same,AC50,[12],31.8 µM (active) and 41.3 µM (active) and 28.2 µM (active)
same,outcome,[13],inactive
same,outcome,[14],inactive
same,outcome,[15],inactive
same,outcome,[16],inactive
same,outcome,[17],inactive
same,outcome,[18],inactive
O=C(O)C(F)(F)OC(F)(F)C(F)(F)OC(F)(F)F,outcome,[1],inactive
same,outcome,[2],inactive
same,AC50,[3],17.9 µM (active) and 15.4 µM (active)
same,outcome,[4],inactive
same,outcome,[5],inactive
same,outcome,[19],inactive
same,outcome,[7],inactive
same,AC50,[8],122 µM (active) and 84.6 µM (active)
same,outcome,[9],inactive
same,outcome,[10],inactive
same,outcome,[11],inactive
same,outcome,[12],inactive
same,outcome,[13],inactive
same,outcome,[14],inactive
same,outcome,[15],inactive
same,outcome,[16],inactive
same,outcome,[18],inactive
OCC(F)(F)OC(F)(F)C(F)(F)OC(F)(F)C(F)(F)OC(F)(F)CO,outcome,[1],inactive
same,outcome,[2],inactive
same,outcome,[3],inactive
same,outcome,[4],inactive
same,outcome,[5],inactive
same,AC50,[7],5.95 µM (active) and 35.3 µM (active)
same,outcome,[8],inactive
same,outcome,[9],inactive
same,outcome,[20],inactive
same,outcome,[11],inactive
same,AC50,[12],17.4 µM (active)
same,outcome,[13],inactive
same,outcome,[14],inactive
same,outcome,[15],inactive
same,outcome,[16],inactive
same,AC50,[17],16.2 µM (active)
same,outcome,[17],inactive
same,outcome,[18],inactive
